Among the data in ChEMBL document CHEMBL1961873, “Compounds: GSK PKIS; Assays: Nanosyn kinase panel” (2012) are inhibition values, retold here.

Assay [1] deals with Protein kinase C gamma type (Homo sapiens) (UniProt P05129). To be noted: at 1 µM.
For assay [2], the target named is T1, Protein kinase C iota type (Homo sapiens) (UniProt P41743).
T1 sequence (whole entry): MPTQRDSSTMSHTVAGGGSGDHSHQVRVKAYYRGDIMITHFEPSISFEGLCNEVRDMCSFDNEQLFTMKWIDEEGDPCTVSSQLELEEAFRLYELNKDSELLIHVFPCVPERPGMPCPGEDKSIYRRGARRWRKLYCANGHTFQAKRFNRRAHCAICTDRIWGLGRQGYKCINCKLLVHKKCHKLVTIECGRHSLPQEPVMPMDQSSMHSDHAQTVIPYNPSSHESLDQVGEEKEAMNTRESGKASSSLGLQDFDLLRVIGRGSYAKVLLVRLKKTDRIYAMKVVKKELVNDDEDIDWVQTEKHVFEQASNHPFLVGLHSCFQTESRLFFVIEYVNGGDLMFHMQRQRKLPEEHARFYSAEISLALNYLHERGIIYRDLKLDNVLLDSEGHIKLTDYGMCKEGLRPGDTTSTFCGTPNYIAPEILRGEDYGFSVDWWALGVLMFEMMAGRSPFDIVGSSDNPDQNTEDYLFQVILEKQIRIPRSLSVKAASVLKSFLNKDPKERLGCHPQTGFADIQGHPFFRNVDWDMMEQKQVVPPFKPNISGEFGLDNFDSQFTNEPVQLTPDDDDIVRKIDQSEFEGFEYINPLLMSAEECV
Conditions: at 0.1 µM.

Assay [3] has as its target T1, Protein kinase C iota type (Homo sapiens). Conditions: at 1 µM.
The target of assay [4] is Protein kinase C theta type (Homo sapiens) (UniProt Q04759). Conditions: at 0.1 µM.
Chain of Protein kinase C theta type (Homo sapiens) (Q04759 whole entry, looked up): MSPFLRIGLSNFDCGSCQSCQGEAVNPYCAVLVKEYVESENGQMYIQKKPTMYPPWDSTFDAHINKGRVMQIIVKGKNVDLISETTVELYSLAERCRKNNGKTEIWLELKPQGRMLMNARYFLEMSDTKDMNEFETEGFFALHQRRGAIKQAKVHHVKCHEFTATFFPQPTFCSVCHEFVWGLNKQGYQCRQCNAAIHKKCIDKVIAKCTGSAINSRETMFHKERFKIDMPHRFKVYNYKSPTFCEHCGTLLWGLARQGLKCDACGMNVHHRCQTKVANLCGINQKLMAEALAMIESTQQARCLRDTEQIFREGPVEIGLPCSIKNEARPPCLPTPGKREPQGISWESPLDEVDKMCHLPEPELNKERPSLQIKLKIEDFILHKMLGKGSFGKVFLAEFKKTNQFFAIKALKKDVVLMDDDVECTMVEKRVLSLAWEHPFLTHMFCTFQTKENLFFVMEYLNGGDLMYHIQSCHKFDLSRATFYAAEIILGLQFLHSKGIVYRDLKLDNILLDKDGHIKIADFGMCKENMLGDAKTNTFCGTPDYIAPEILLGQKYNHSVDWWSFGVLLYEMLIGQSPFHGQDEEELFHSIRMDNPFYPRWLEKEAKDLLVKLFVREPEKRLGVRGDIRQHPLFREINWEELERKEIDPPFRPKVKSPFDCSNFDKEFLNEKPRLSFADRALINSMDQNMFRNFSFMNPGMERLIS
Assay [5] has the same target. To be noted: at 1 µM.
The target in assay [6] is Protein kinase C beta type (Homo sapiens) (UniProt P05771). Conditions: at 0.1 µM.
Chain of Protein kinase C beta type (Homo sapiens) (P05771 2-671 limits assumed): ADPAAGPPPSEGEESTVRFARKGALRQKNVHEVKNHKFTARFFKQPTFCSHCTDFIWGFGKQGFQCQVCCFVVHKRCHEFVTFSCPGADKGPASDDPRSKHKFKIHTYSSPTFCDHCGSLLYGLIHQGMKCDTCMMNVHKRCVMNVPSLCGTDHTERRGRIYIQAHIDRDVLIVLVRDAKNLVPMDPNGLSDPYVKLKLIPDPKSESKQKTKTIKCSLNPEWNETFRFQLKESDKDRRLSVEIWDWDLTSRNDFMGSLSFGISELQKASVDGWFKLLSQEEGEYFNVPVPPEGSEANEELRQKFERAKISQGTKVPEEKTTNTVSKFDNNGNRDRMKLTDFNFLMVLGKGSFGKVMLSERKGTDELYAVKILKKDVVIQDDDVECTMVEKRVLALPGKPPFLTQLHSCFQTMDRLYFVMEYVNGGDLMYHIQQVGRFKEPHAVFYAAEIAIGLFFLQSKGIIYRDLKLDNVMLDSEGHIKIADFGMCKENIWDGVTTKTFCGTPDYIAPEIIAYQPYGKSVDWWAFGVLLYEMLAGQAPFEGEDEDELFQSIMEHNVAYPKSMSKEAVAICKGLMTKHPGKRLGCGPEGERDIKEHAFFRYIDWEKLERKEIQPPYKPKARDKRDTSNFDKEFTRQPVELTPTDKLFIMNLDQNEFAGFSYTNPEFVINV
The target is the same in assay [7]. Conditions: at 1 µM.
Assay [8] concerns the target T2, Serine/threonine-protein kinase D1 (Homo sapiens) (UniProt Q15139).
T2 sequence (whole entry): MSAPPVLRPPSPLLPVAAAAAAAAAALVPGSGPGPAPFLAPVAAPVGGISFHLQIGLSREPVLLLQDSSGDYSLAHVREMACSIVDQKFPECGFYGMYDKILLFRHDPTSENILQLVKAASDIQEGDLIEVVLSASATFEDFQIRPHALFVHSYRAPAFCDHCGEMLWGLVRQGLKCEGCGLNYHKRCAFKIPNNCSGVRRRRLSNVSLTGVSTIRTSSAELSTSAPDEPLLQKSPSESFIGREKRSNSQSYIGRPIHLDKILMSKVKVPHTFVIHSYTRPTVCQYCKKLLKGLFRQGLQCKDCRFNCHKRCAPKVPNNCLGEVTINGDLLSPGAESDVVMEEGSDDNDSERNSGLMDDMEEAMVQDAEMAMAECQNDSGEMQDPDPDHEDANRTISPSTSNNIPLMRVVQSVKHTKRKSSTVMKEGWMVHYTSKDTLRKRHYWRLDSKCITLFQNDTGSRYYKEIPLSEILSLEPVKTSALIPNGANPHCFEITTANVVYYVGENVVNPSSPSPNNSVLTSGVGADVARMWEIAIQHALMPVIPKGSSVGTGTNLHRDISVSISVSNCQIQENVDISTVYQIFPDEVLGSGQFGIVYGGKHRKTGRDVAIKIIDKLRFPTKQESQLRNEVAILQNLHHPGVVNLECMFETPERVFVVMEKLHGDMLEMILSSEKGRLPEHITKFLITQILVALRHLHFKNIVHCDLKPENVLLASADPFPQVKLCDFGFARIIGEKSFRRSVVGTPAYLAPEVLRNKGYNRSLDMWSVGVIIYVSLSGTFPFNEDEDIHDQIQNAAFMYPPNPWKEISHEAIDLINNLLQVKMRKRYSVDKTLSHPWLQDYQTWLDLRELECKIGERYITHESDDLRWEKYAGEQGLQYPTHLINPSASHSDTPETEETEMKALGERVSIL
To be noted: at 0.1 µM.

Assay [9] addresses T2, Serine/threonine-protein kinase D1 (Homo sapiens). Conditions: at 1 µM.
Assay [10] deals with T3, Serine/threonine-protein kinase D2 (Homo sapiens) (UniProt Q9BZL6).
T3 sequence (whole entry): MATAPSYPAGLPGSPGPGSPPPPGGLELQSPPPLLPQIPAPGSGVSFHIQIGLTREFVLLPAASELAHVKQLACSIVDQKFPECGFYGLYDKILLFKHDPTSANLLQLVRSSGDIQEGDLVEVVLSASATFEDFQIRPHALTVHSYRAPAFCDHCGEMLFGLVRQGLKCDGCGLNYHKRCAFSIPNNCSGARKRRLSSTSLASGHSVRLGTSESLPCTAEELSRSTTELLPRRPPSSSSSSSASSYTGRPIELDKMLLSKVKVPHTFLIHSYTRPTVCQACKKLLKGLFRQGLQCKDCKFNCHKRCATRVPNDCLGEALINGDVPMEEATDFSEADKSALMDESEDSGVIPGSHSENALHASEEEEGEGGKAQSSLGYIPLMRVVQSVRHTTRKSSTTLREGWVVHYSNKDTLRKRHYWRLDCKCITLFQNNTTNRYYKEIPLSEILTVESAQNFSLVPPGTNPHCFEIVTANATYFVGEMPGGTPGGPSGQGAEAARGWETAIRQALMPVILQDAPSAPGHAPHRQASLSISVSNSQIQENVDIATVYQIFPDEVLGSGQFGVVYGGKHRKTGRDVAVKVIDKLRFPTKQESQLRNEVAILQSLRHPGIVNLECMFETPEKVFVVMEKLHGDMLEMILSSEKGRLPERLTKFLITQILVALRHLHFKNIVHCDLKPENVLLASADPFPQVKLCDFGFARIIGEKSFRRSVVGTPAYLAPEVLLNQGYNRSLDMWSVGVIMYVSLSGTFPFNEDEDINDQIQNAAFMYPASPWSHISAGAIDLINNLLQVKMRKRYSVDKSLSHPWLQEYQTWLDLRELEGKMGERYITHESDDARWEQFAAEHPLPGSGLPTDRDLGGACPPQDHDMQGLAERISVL
To be noted: at 0.1 µM.

Assay [11] concerns the target T3, Serine/threonine-protein kinase D2 (Homo sapiens). Conditions: at 1 µM.
The target of assay [12] is T4, Serine/threonine-protein kinase D3 (Homo sapiens) (UniProt O94806).
T4 sequence (whole entry): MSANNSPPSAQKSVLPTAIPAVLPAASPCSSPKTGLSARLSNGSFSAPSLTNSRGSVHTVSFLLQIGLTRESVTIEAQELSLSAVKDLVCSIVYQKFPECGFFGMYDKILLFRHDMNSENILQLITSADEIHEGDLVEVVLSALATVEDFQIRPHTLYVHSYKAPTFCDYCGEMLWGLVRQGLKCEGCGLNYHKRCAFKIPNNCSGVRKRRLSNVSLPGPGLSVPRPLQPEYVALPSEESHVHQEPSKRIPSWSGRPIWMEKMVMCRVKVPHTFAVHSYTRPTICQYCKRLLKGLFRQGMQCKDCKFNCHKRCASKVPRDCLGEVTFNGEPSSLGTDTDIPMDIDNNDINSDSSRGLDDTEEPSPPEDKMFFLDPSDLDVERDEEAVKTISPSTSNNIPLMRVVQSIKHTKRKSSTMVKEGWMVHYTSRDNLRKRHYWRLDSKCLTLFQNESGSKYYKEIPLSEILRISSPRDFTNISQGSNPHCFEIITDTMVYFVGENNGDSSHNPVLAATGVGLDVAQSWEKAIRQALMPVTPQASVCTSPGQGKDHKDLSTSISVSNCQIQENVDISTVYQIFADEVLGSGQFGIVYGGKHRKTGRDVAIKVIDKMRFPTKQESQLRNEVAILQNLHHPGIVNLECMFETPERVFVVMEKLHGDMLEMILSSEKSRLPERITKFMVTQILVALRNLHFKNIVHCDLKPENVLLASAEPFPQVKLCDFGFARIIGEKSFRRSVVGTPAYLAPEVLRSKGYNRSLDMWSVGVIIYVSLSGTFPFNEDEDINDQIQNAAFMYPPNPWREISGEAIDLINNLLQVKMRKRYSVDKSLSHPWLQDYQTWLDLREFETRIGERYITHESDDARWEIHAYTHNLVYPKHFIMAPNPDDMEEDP
Conditions: at 0.1 µM.

Assay [13] deals with T4, Serine/threonine-protein kinase D3 (Homo sapiens). To be noted: at 1 µM.
Assay [14] deals with T5, cGMP-dependent protein kinase 1 (Homo sapiens) (UniProt Q13976).
T5 sequence (whole entry): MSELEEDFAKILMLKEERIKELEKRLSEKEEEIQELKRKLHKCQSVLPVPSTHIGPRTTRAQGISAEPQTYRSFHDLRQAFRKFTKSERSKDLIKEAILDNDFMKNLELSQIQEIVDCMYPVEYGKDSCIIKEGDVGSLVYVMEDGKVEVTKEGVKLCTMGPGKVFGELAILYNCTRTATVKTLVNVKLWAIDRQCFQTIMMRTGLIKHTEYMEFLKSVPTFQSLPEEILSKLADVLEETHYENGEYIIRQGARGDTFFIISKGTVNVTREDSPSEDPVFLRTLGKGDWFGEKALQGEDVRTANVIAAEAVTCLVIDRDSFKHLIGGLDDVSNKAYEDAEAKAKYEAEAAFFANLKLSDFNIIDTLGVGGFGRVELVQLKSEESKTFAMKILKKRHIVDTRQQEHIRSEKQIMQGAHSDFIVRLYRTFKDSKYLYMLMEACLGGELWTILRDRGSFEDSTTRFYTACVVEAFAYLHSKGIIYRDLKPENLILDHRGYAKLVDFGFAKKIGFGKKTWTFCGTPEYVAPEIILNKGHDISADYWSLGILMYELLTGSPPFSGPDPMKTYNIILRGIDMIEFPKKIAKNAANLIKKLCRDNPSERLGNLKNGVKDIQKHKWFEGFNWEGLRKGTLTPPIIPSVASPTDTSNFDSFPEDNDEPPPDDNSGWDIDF
To be noted: at 0.1 µM.

The target of assay [15] is T5, cGMP-dependent protein kinase 1 (Homo sapiens). Conditions: at 1 µM.
The target in assay [16] is T6, cGMP-dependent protein kinase 2 (Homo sapiens) (UniProt Q13237).
T6 sequence (whole entry): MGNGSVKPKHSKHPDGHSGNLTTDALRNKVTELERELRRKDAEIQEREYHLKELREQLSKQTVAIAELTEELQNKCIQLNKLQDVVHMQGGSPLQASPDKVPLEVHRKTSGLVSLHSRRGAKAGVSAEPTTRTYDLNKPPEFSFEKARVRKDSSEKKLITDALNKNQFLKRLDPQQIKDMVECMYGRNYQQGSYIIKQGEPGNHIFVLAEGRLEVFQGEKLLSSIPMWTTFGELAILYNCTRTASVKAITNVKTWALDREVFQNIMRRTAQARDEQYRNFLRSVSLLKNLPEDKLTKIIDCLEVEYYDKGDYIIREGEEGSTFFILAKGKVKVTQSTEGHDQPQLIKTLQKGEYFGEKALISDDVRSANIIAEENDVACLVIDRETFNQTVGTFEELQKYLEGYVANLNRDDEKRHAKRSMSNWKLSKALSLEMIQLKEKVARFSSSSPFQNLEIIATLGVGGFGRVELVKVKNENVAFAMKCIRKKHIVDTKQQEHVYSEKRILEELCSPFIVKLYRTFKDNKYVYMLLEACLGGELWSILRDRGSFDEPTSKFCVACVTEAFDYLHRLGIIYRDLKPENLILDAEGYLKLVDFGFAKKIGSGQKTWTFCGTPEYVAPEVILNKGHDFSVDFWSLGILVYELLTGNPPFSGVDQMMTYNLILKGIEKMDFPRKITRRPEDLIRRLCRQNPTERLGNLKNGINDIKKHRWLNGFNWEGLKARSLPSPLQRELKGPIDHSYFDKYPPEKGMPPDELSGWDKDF
Conditions: at 0.1 µM.

Assay [17] has as its target T6, cGMP-dependent protein kinase 2 (Homo sapiens). To be noted: at 1 µM.
The target of assay [18] is T7, cAMP-dependent protein kinase catalytic subunit PRKX (Homo sapiens) (UniProt P51817).
T7 sequence (whole entry): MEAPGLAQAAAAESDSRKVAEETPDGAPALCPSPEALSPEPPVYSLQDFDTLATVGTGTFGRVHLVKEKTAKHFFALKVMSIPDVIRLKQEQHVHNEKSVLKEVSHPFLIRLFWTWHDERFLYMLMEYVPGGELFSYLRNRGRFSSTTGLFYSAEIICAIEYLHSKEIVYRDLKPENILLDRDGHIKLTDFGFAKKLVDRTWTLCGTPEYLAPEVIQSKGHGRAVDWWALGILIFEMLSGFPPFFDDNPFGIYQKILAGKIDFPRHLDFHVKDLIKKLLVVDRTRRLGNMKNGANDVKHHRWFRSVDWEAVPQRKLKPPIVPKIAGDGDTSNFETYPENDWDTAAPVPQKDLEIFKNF
Conditions: at 0.1 µM.

Assay [19] addresses T7, cAMP-dependent protein kinase catalytic subunit PRKX (Homo sapiens). To be noted: at 1 µM.
The target in assay [20] is Rho-associated protein kinase 1 (Homo sapiens) (UniProt Q13464). Conditions: at 0.1 µM.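 Note: values are mean percent inhibition of ROCK1.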
Chain of Rho-associated protein kinase 1 (Homo sapiens) (Q13464 2-1354 limits assumed): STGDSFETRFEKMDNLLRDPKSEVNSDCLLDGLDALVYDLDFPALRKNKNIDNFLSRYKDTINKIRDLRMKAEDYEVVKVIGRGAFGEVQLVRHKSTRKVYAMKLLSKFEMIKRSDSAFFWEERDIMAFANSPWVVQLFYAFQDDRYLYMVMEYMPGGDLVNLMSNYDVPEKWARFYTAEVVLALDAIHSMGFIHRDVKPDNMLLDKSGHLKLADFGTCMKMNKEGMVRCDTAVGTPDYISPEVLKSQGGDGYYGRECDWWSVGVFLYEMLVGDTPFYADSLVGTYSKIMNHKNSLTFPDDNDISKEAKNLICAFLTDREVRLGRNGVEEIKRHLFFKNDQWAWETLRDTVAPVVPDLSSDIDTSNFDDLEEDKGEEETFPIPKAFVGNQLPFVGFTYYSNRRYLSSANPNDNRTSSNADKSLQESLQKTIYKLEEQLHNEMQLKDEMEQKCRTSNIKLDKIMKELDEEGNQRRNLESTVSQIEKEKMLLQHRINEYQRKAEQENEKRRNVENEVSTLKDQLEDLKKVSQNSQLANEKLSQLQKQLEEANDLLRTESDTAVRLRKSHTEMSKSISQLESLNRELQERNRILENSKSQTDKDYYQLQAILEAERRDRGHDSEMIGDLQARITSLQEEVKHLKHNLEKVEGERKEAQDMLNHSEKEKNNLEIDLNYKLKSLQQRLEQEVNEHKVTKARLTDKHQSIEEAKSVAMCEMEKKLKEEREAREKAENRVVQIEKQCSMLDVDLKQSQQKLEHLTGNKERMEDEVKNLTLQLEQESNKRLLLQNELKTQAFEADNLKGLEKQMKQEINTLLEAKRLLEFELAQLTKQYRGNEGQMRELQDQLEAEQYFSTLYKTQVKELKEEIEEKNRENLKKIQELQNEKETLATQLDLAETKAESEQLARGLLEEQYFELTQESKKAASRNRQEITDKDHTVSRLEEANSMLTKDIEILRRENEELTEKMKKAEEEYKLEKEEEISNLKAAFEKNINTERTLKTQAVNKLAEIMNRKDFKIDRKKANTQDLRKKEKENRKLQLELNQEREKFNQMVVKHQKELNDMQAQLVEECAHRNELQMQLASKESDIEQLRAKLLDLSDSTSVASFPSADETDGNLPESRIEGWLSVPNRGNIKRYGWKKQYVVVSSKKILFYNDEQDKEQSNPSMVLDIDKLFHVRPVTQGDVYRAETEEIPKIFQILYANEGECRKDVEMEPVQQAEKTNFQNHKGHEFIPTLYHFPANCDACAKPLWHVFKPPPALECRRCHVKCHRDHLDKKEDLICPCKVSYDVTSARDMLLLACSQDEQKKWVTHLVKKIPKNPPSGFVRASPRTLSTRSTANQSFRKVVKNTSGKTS

Take `COc1cc2ncn(-c3cc(OCc4ccccc4C(F)(F)F)c(C(C)=O)s3)c2cc1OC`: the inhibition in [1] is 0.33%; in [2] it was 0.95%; in assay [3], 1.41%; in [4], 1.39%; in [5] it was 0.74%; in [6], 0.72%. Also, the inhibition in assay [7] was found to be 0.23%; in [8] it was 3.39%; in assay [9], 5.09%; in [10], 2.5%; in assay [11], 2.55%; in [12] it was 2.93%. Further, the inhibition is 3.23% in assay [13]; 1.35% in [14]; 0.72% in assay [15]; 0.9% in assay [16]; 0% in [17]; 0.6% in assay [18]. Besides, the inhibition was 0.44% in assay [19] and 0.94% in assay [20].

With `O=C(Nc1n[nH]c2nc(-c3ccco3)ccc12)C1CC1`, the inhibition in [1] was 3.88%; in assay [2], 1.28%; in [3], -0.15%; in [4] it was 0.24%; in assay [5], -0.12%; in assay [6] it was 0.74%. Also, the inhibition in [7] is 1.21%; in assay [8], 0.7%; in assay [9] it was 1.4%; in assay [10] it was -0.13%; in [11], 1.79%; in assay [12], 0.02%. Further, the inhibition in [13] came out at 1.55%; in assay [14], 2.2%; in [15] it was 4.23%; in [16], 0.68%; in assay [17], 3.61%; in assay [18] it was 2.71%. Further, the inhibition was determined as 3.87% in [19] and 1.29% in [20].
